Data reported in the supplement of paper PMC10849652.
The full data set covers some 7,900 targets. This sample favours those with a hit. About 0.6% of all pairs of compound and target were hits.

These targets were tested with COc1cc(C(=O)O)ccc1NC(=O)[C@@H]1N[C@@H](CC(C)(C)C)[C@](C#N)(c2ccc(Cl)cc2F)[C@H]1c1cccc(Cl)c1F [idasanutlin] (assay: log2 fold change, soluble protein after heating vs DMSO (PISA); higher = thermal stabilisation; K562 cells, 10 uM, 30 min; active = over 0.2 and 3.5 SD of the protein, either way, in both replicates (recomputed)).
Procedure, shortened: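 K562 cells (2×10^6 cells/mL) were treated with 10 μM compound for 30 min, and aliquots were heated for 3 min over 48°C-58°C. Pooled aliquots were extracted in PBS with 0.5% NP-40 at 4°C, and the supernatant after 21,000xg for 90 min was measured by TMTpro 16plex LC-MS/MS with channel sums equalised. Reported thermal stability, relative to control samples and from duplicates, is a log2 fold change.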

UniProt Q9BUP3, sequence (Q9BUP3 whole entry, looked up): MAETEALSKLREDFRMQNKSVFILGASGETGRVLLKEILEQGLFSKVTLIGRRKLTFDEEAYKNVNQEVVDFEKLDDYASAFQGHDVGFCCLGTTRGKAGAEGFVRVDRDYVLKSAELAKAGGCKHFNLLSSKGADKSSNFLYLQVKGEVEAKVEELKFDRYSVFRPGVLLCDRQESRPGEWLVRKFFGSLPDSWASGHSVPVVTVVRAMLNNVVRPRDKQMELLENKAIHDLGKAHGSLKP
UniProt P23434, sequence (P23434 whole entry, looked up): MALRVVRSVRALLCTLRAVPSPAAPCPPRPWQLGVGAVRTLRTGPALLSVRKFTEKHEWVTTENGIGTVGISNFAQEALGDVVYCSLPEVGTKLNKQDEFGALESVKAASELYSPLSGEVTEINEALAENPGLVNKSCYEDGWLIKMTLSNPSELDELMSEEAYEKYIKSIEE
UniProt Q9H4A6, sequence (Q9H4A6 whole entry, looked up): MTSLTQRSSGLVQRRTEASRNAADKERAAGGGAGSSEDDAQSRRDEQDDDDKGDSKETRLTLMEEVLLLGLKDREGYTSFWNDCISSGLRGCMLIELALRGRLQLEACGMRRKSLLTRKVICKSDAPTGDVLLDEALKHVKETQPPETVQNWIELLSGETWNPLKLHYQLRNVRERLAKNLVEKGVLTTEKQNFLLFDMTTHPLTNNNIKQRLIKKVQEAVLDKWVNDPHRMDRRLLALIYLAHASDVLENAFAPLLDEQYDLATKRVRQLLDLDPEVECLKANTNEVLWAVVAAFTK
UniProt Q9Y6M1, sequence (Q9Y6M1 whole entry, looked up): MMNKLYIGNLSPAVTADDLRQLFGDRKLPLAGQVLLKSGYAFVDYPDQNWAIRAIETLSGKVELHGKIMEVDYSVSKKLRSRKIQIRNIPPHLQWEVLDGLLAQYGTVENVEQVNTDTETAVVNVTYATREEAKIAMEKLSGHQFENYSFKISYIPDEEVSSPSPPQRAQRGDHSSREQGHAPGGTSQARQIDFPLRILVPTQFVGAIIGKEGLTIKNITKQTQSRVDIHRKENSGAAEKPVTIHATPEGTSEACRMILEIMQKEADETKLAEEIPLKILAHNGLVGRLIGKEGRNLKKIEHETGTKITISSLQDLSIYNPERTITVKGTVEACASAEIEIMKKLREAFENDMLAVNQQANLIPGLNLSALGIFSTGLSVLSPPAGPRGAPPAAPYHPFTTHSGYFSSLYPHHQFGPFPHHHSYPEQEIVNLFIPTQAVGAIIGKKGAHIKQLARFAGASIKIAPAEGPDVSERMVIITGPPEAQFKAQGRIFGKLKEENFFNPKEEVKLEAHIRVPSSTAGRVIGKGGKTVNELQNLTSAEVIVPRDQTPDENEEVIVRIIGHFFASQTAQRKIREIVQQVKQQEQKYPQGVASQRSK
UniProt Q9UBN7, sequence (Q9UBN7 whole entry, looked up): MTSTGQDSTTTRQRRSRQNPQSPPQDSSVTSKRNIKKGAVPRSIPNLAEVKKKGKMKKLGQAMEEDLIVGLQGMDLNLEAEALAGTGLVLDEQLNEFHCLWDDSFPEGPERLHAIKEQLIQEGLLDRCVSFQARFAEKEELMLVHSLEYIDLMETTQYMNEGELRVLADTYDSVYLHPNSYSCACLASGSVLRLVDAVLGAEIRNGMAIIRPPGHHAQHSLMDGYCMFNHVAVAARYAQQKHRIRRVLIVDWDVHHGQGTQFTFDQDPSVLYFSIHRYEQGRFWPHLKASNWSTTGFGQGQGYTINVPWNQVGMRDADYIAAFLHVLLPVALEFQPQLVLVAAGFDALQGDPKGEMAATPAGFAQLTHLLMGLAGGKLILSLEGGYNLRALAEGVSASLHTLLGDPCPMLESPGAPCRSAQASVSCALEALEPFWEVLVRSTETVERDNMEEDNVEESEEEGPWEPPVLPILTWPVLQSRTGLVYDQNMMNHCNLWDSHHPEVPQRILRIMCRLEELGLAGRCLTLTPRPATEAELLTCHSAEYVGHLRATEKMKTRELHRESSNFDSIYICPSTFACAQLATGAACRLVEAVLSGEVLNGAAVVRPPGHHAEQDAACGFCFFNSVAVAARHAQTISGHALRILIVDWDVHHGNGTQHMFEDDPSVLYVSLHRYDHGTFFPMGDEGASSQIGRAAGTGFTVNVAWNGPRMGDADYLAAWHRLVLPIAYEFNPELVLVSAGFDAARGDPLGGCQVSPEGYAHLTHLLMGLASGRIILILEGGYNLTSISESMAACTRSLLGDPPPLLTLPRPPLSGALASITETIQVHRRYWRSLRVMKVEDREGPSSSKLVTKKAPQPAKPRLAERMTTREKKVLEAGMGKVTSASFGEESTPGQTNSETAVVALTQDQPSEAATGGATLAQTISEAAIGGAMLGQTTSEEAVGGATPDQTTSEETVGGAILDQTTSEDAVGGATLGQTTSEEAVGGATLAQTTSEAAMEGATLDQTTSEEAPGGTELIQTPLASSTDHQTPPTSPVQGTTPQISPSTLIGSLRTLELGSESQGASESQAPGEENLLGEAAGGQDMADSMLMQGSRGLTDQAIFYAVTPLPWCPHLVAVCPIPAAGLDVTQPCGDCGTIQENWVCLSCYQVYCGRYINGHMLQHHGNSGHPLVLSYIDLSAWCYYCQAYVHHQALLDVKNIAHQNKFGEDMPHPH
UniProt O15347, sequence (O15347 whole entry, looked up): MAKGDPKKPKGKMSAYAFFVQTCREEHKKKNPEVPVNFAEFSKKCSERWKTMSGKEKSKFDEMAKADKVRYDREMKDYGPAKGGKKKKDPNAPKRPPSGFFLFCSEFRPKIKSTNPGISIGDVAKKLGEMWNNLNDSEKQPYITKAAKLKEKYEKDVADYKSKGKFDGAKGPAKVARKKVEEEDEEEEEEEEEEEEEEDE
UniProt Q9Y613, sequence (Q9Y613 whole entry, looked up): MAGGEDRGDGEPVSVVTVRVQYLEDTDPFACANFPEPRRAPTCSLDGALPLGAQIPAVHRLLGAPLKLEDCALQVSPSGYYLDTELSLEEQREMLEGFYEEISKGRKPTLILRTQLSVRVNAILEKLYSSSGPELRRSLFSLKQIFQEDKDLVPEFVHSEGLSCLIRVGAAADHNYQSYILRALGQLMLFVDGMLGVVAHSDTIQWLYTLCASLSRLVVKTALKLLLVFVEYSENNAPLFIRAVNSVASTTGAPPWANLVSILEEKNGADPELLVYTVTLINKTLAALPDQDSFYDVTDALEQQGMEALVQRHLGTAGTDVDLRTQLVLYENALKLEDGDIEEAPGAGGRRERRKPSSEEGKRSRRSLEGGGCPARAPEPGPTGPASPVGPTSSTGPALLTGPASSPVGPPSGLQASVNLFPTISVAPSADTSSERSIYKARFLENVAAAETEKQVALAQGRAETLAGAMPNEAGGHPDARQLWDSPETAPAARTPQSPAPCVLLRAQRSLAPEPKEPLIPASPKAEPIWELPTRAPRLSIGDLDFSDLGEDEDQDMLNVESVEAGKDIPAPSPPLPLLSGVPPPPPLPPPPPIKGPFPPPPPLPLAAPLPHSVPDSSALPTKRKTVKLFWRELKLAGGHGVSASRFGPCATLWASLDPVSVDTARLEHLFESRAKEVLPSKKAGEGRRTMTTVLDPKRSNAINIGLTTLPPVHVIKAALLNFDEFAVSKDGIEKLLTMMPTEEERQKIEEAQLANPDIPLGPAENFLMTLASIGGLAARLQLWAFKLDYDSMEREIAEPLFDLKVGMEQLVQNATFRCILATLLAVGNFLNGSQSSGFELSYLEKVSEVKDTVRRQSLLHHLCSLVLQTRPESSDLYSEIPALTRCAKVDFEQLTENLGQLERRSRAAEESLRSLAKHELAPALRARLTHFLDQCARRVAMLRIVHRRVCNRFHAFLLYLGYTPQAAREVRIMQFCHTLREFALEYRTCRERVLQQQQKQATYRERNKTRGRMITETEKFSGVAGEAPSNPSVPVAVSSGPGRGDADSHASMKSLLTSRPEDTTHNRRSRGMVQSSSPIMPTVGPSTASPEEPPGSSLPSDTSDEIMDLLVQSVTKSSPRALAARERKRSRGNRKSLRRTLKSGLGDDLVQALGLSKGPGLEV
UniProt Q9Y3D6, sequence (Q9Y3D6 whole entry, looked up): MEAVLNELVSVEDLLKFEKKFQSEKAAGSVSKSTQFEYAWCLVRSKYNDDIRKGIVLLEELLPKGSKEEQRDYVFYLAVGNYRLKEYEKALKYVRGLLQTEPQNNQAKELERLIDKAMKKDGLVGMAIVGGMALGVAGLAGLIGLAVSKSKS
UniProt P85037, sequence (P85037 whole entry, looked up): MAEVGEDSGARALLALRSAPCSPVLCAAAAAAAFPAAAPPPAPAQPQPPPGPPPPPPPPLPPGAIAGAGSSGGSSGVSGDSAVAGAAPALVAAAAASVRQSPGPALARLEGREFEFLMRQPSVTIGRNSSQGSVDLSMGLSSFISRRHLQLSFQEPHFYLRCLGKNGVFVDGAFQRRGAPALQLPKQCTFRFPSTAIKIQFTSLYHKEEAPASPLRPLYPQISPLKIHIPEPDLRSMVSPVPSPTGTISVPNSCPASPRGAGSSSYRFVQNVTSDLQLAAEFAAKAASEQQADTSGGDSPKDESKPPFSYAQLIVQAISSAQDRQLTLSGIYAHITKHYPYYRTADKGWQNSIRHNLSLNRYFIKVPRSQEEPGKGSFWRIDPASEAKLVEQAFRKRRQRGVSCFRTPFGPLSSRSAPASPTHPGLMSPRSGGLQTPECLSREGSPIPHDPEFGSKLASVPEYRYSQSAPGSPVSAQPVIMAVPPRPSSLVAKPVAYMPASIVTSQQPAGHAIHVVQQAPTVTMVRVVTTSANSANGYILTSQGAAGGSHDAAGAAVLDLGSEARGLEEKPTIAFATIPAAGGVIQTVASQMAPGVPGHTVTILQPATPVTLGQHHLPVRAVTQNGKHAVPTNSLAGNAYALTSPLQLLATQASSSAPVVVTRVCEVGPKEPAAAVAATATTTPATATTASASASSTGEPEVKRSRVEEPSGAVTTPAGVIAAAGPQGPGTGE
UniProt Q92522, sequence (Q92522 whole entry, looked up): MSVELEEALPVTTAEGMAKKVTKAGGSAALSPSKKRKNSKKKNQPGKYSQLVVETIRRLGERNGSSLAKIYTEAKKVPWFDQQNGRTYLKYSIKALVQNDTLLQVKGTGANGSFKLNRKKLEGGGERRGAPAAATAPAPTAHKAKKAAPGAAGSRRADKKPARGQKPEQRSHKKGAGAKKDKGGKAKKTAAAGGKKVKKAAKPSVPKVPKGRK

log2 fold change, inactive:
IGF2BP2 (UniProt Q9Y6M1) 0.136
GBA2 (UniProt Q9HCG7) -0.042
HADHA (UniProt P40939) -0.321
GCSH (UniProt P23434) -0.024
HEATR5B (UniProt Q9P2D3) 0
GBF1 (UniProt Q92538) -0.037
GOLPH3 (UniProt Q9H4A6) -0.057
GYS1 (UniProt P13807) 0.462
GNS (UniProt P15586) -0.002
FIS1 (UniProt Q9Y3D6) -0.047
HMGB3 (UniProt O15347) 0.045
HHEX (UniProt Q03014) 0.035
GSR (UniProt P00390) -0.049
GLUD2 (UniProt P49448) -0.07
FBL (UniProt P22087) 0.441
FCHO1 (UniProt O14526) 0.072
HTATIP2 isoform 3 (UniProt Q9BUP3) -0.031
GNG5 (UniProt P63218) 0.065
HDAC6 (UniProt Q9UBN7) -0.055
HNRNPUL1 (UniProt Q9BUJ2) 0.03
FHOD1 (UniProt Q9Y613) 0.127
H1FX (UniProt Q92522) 0.161
FOXK1 (UniProt P85037) -0.123
GDE1 (UniProt Q9NZC3) -0.064
